Test results published in PubChem BioAssay (NCATS).
Results filed as inconclusive are left out. Activity calls are given as the source filed them. The call rests on the fitted dose curve; in most records, active means well fitted cell-killing curve with a large enough effect; inconclusive means small, poorly fitted or top-dose-only effect, or effect the other way; inactive means no such curve, though single readings can be large or run the other way.

Assay: Viability qHTS for spleen associated tyrosine kinase inhibitor (SYKi) drug resistant MV4-11 cells (AID 1963824); further: nearly all actives have a fitted effect of over 35% in size
Details: SYKi-resistant MV4-11 viability, CellTiter-Glo, 72 h; series mostly up to 45 µM
Method in brief: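 SYK inhibitor-resistant MV4-11 AML cells, 500 per well, added to predispensed compounds and incubated 72 hr at 37 C, 5% CO2. Viability measured by CellTiter-Glo luminescence after 10 min at room temperature.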
Potency means the concentration at half of the fitted maximal effect.

SMILES	viability, % of control	Potency
CC1(C(=O)O)CC[C@]2(C(=O)OC3OC(CO)C(O)C(O)C3O)CC[C@]3(C)C(=CCC4[C@@]5(C)CC[C@H](OC6OCC(O)C(O)C6OC6OC(CO)C(O)C(O)C6O)C(C)(C)C5CC[C@]43C)C2C1 (some centres undefined)	78.9% [at 9.25 µM] (inactive)	–
CC1=CC(=O)CC(C)(C)C1CCC(C)O[C@@H]1O[C@H](CO)[C@@H](O)[C@H](O)[C@H]1O (some centres undefined)	–	inactive
CCc1ccc(N(CC(C)C)S(=O)(=O)c2ccc(OCC3CCOCC3)c(CO)c2)cc1	–	18.6 µM (active)
CC[C@H](C(=O)Nc1ccccc1N1CCCC1)c1ccccc1	–	23.1 µM (active)
COc1cc(/C=C2\CC[C@H]3COC[C@@H](c4cc(F)c(F)c(F)c4)N3C2=O)ccc1-n1cnc(C)c1	–	13 µM (active)
O=C(Cc1c(F)cccc1F)Nc1cc(OCc2ccc(Cl)cc2)ccn1	–	14.6 µM (active)
COC(=O)[C@]1(Cc2ccc(O)c(CC=C(C)C)c2)OC(=O)C(O)=C1c1ccc(O)cc1	–	8.93 µM (active)
C=CCc1ccc(OC(C)Cc2ccc(OC)c(OC)c2)c(OC)c1 (centres undefined)	–	12.8 µM (active)
C[C@@H](NC(=O)[C@H](O)c1cc(F)cc(F)c1)C(=O)N[C@@H]1C(=O)N(C)c2ccccc2-c2ccccc21	–	18.4 µM (active)
C=C1C(O)C(O)C2(CC3C(C)=CCC4C(C)(CO)CCCC34C)OC2C1O (centres undefined)	–	inactive
CO[C@H]1/C=C/[C@@](C)(O)/C=C/C(=O)O[C@H](C)[C@@H](C)CC/C=C/1C	–	12.8 µM (active)
O=[N+]([O-])c1ccc(-[n+]2nc(-c3ccccc3)nn2-c2ccc(I)cc2)cc1	–	inactive
CC1(CO)CCCC2(C)C3COC(=O)C3=CC(O)C12 (centres undefined)	–	inactive
Cc1ccc(C)c(-c2cc(C(F)(F)F)nn2-c2ccc(S(N)(=O)=O)cc2)c1	–	14.6 µM (active)
CC[C@]1(O)CC2CN(CCc3c([nH]c4ccccc34)[C@@](C(=O)OC)(c3cc4c(cc3OC)N(C=O)[C@H]3[C@@](O)(C(=O)OC)[C@H](OC(C)=O)[C@]5(CC)C=CCN6CC[C@]43[C@@H]65)C2)C1 (some centres undefined)	–	0.0508 µM (active)
C=C1CCCC2(C)CCC(C(C)(C)OC3OC(C)C(O)C(O)C3OC(=O)/C(C)=C\C)CC12 (centres undefined)	–	8.93 µM (active)
Cc1nc2sccn2c(=O)c1CCN1CCC(=C(c2ccc(F)cc2)c2ccc(F)cc2)CC1	–	11.9 µM (active)
Cc1cc(N=Nc2ccc(S(=O)(=O)Nc3ccccn3)cc2)c(N)cc1O	–	2.59 µM (active)
O=C(Nc1ccc(S(=O)(=O)Nc2ccccc2Cl)c(Cl)c1)c1ccccn1	–	20.6 µM (active)
C[C@@H]1C[C@@H](O)[C@@]23CO[C@]2(CO)CCC[C@@H]3[C@@]12C[C@@H](c1ccoc1)OC2=O	–	inactive
COc1c2c(c(C)c3c1C(=O)OC3)O[C@@]1(C)C[C@@H](O)[C@]34O[C@](OC)(CC[C@]3(C)[C@H]1C2)OC4(C)C	–	inactive
C[C@@H]1C[C@@H]([C@@H](O)C(C)(C)O)O[C@H]2C[C@@]3(C)C(=C12)C[C@H](O)[C@H]1[C@@]2(C)CCC(=O)C(C)(C)C2CC[C@@]13C (some centres undefined)	–	1.26 µM (active)
Cn1nc(C(C)(C)C)cc1C(=O)N[C@@H](Cc1cccc(Cl)c1)C(=O)NCC#N	–	13 µM (active)
Nc1ccn([C@H]2O[C@@H](CO)[C@H](O)[C@H]2O)c(=O)n1	–	1.46 µM (active)
CCC/C=C/C(=O)O[C@H]1CC(C)(C)CC2[C@@]13[C@H](O)C[C@]1(C)[C@@]2(CCC2[C@@]4(C)CC[C@H](O[C@@H]5O[C@H](C(=O)O)[C@@H](O)[C@H](O[C@@H]6O[C@H](CO)[C@H](O)[C@H](O)[C@H]6O[C@@H]6O[C@@H](C)[C@H](O)[C@@H](O)[C@H]6O[C@@H]6OC[C@](O)(CO)[C@H]6O)[C@H]5O[C@@H]5O[C@H](CO)[C@H](O)[C@H](O)[C@H]5O)C(C)(C)C4CC[C@]21C)O[C@H]3O (some centres undefined)	–	2.75 µM (active)
COc1cc2nc(N3CCN(C)CC3)nc(NC3CCN(Cc4ccccc4)CC3)c2cc1OC	–	3.26 µM (active)
C#Cc1cccc(Nc2ncnc3cc(OC)c(OC)cc23)c1	–	1.64 µM (active)
C=C[C@]1(C)C[C@H](O)[C@H]2C(=C)C(=O)O[C@@H]2[C@H]1C(=C)CO	–	14.6 µM (active)
C/C=C(\C)C(=O)OC1C(C)C2(O)C(C=C(CO)CC3(O)C(=O)C(C)=CC32)C2C(C)(C)C12OC(C)=O (centres undefined)	–	0.112 µM (active)
